Assay outcomes deposited in PubChem by several laboratories.
Rows were chosen to be rich in hits. Some 6.9% of all compounds tested hit in one or more screens of this group.
GRIN3A LBD mod: modulators (binders) of human NR3A ligand-binding domain; NR3A LBD differential scanning fluorimetry, Tm shift; 0% = protein alone, 100% = glycine-bound protein; AID 1259313; actives 2.5% (n = 340,000); Tm shift relative to glycine control, % at 25 µM;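 active = melting temperature shift of at least 10% of the positive control shift, at one fixed dose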
CSC inhib: cancer stem cell inhibition | inhibition, % at 7.5 µM | AID 2717 | actives 1.1% (n = 300,000) | cancer stem cell-like cells viability, luminescence; in the data active = inhibition above about 75%; tested in HMLE shEcad cells
SKKanGAS inh: blocks kanamycin growth of S. pyogenes SKKanGAS strain. inhibition, % at 7.5 µM. actives 1.3% (n = 300,000). AID 1662. BacTiter-Glo, 6 h;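 active = mean replicate score, as percent of positive control median, at least 50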;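 also: strain carries kanamycin resistance gene driven by streptokinase promoter and grows in 40 µg/ml kanamycin; loss of luminescence reflects streptokinase promoter inhibition or plain growth inhibition; 0% = median of DMSO wells and 100% = positive control at its reference dose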
MPTP block: blocks calcium-induced mitochondrial swelling | isolated mouse mitochondria, Ca2+ swelling absorbance, 30 min | inhibition, % at 10 µM | actives 1.4% (n = 360,000) | AID 602449;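 active = inhibition of 50% or more, scaled per plate between neutral and stimulator controls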;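 also: 0% = DMSO wells given calcium and 100% = 1 mM EGTA wells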
Mdm2-MdmX inh: human Mdm2/MdmX binding inhibition; O15151+Q00987; SaOS-2 split-luciferase Mdm2/MdmX complementation, luminescence; inhibition, % at 8 µM; actives 3% (n = 330,000); AID 485346;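 active = inhibition of at least 50% at 8 µM in the primary screen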
Target sequence (O15151 whole entry, looked up): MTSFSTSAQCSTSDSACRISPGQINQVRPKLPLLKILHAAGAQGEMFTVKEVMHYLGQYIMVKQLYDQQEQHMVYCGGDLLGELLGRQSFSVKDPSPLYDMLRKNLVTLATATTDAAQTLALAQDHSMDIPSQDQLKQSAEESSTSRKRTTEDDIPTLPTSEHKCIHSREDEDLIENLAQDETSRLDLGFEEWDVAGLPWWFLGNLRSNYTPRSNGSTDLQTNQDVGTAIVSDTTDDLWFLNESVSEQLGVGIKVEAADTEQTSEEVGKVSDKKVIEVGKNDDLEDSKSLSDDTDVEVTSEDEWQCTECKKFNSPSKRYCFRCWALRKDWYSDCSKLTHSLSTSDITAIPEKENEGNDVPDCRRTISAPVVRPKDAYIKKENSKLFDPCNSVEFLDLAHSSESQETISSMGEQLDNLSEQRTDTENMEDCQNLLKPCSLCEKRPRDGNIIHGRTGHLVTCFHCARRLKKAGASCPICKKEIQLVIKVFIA
Target sequence (Q00987 whole entry, looked up): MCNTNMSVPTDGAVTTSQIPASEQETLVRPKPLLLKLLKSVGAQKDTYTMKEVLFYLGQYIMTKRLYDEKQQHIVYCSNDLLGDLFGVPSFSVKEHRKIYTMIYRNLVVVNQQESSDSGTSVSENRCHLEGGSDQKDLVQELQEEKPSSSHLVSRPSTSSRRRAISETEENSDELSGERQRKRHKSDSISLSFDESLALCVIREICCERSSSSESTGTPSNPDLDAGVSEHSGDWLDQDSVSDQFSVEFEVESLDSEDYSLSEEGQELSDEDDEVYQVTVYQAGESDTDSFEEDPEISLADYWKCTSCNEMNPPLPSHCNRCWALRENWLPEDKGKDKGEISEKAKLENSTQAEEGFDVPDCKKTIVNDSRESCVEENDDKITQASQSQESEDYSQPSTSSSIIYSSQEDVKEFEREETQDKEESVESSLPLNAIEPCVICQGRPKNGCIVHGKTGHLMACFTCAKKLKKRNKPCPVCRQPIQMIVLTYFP
Beta apoptosis: beta cell apoptosis inhibition; INS-1E cytokine-induced death, ATP luminescence, 48 h; percent of positive-control rescue, neutral wells zero; protection from apoptosis, % (test concentration not listed); actives 0.8% (n = 300,000); AID 435005;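 active = Every replicate reaches about 75%, or at least half do and their mean reaches it too, limit read from the data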;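 also: 0% = cytokine-treated negative control wells and 100% = positive control rescue; higher means more ATP so stronger rescue from cytokine killing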
Mdm2 MdmX conf: confirmation of human Mdm2/MdmX interaction inhibitors | actives 55% (n = 10,000) | inhibition, % at 8 µM | AID 489028 | Mdm2-MdmX binding, luminescent assay | shares compounds with Mdm2-MdmX inh; in the data active = inhibition above about 40%
Full FLuc ctr: counter-screen for Mdm2/MdmX inhibitors: full-length luciferase; actives 77% (n = 6,200); SaOS-2 full-length luciferase counterscreen, luminescence; AID 504607; inhibition, % at 8 µM; shares compounds with Mdm2-MdmX inh;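 active = mean inhibition at 8 µM reaching about 37%, which flags the compound as non-specific, limit read from the data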;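 also: p53-null SaOS-2 cells with luciferase driven by a doxycycline-inducible promoter; compound on cells about two nights before reading with doxycycline added after day one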
The depositor's hits bear a star; ? = inconclusive; nt = not tested or not shown.

SMILES	GRIN3A LBD mod	CSC inhib	SKKanGAS inh	MPTP block	Mdm2-MdmX inh	Beta apoptosis	Mdm2 MdmX conf	others
O=C(NCc1ccccc1)c1c(Cl)nc(Cl)c(Cl)c1Cl	nt	68	3	1	100*	-10	94*	Full FLuc ctr=53*
Cc1ccc(-c2nc3sc(C(N)=O)c(N)c3c3c2CCCC3)cc1	-18	18	21	-4	-6	-1	nt
Cc1cc(=O)c(C(=O)Nc2cccc(C(=O)NC3CC3)c2)nn1-c1ccccc1Cl	-2	nt	nt	0	6	-4	nt
Cn1c(CC(=O)Nc2ccc(Cl)c(Cl)c2)n[nH]c1=S	1	7	0	0	6	-1	nt
CCN(c1ccccc1)S(=O)(=O)c1cc(NC(=O)CSc2n[nH]c(=O)[nH]c2=O)ccc1Cl	-2	nt	4	3	22	0	nt
O=C(NC(NC(=S)Nc1cccc(C(=O)O)c1)C(Cl)(Cl)Cl)OCc1ccccc1 (centres undefined)	-4	-9	7	0	13	-8	nt
COc1ccc(NC(=O)C2(C)Cc3c(-c4cccc(C(F)(F)F)c4)ccnc3O2)cn1 (centres undefined)	nt	nt	nt	1	nt	nt	nt
CCC(=O)C1CCCN(C(=O)c2ccc3nc(-c4cccc(OC)c4)oc3c2)C1 (centres undefined)	-1	-4	0	0	7	3	nt
COc1ccc([N+](=O)[O-])cc1NC(=O)C(C)OC(=O)CC1CCCC1 (centres undefined)	0	nt	nt	-1	11	-2	nt
COCC(=O)N[C@@H]1c2cc(OC)c(OC)cc2C[C@H]1OCc1ccccc1	-2	nt	nt	-1	23	nt	nt
CSc1ccc(S(=O)(=O)Nc2ccc(NC(C)=O)cc2)cc1	5	-2	1	0	29	7	nt
CC(C)n1cc(/C=C2/NC(=O)N(c3cccc(Cl)c3)C2=O)c2ccccc21	-3	54	0	3	62*	nt	65*	Full FLuc ctr=43*
CCc1cccc(NC(=O)CSc2nnc(Cc3ccc(OC)cc3)c(=O)[nH]2)c1	-5	-2	15	1	20	nt	nt
CC(=O)NC(c1ccc(C)cc1)c1cc(Cl)c2cccnc2c1O (centres undefined)	-5	18	98*	1	87*	6	77*	Full FLuc ctr=21
COc1cccc(/C=C/C(=O)c2ccc(NC3=NCCCS3)cc2)c1	-4	-2	9	0	25	10	nt
CCCC1(CC)C(=O)NC(=O)N=C1N (centres undefined)	-2	nt	nt	-2	nt	nt	nt
CC1Cc2ccccc2N1C(=O)COC(=O)c1ccc(O)cc1 (centres undefined)	0	-17	-1	2	23	-3	nt
CCC(CC)NCc1ccc2c(c1)c1ccccc1n2CC	0	9	-8	7	57*	8	43*	Full FLuc ctr=65*
O=C(N/N=C/c1cc([N+](=O)[O-])ccc1O)c1cccc(NC(=O)c2cccc(Cl)c2)c1	5	14	77*	6	51*	81*	50*	Full FLuc ctr=41*
O=C(NC1CCCc2c1cnn2-c1cc(F)cc(F)c1)c1ccccn1 (centres undefined)	1	-16	1	1	5	2	nt
O=C(O)CSCC(=O)Nc1ccccc1SCCS(=O)(=O)c1ccc(Cl)cc1	-3	1	3	0	nt	1	nt
COc1ccc(N=C2NN=C(c3c(C)[nH]c4ccccc34)CS2)cc1	-14	101*	?	2	54*	24	26
CC1Cc2ccccc2N1c1ncnc(N)c1[N+](=O)[O-] (centres undefined)	-1	-9	-4	0	91*	-40	93*	Full FLuc ctr=54*
Cc1nn2c(-c3ccc(S(=O)(=O)N4CCN(C)CC4)o3)nnc2c2ccccc12	-1	10	10	0	38	12	nt
CN[C@H]1CC[C@@H](c2ccc(Cl)c(Cl)c2)c2ccccc21	0	nt	5	nt	69*	nt	16
SMILES	GRIN3A LBD mod	CSC inhib	SKKanGAS inh	MPTP block	Mdm2-MdmX inh	Beta apoptosis	Mdm2 MdmX conf	others
O=C(COC(=O)c1nn(-c2ccccc2C(F)(F)F)cc1O)c1ccc(OC(F)F)cc1	1	-17	-7	2	7	-4	nt
COC(=O)c1ccc2c(c1)sc(=NC(=O)CCS(=O)(=O)c1ccccc1)n2C	3	10	-7	-2	51*	nt	44*	Full FLuc ctr=77*
Cc1cc(C)cc(NC(=S)N2CCN(c3ncc(C(F)(F)F)cc3Cl)CC2)c1	-10	4	3	29	8	-3	nt
CCOc1ccc2nc(NC3=NC(c4ccc(OC)cc4)CC(=O)N3)nc(C)c2c1 (centres undefined)	0	76*	5	2	98*	46	39	Full FLuc ctr=31
CCC1CCc2c(sc3nc(SCC(=O)NCc4ccco4)n(-c4ccccc4)c(=O)c23)C1 (centres undefined)	1	-42	1	0	55*	10	11
Oc1c(C(c2ccc(Cl)cc2)N2CCCC2)cc(Cl)c2cccnc12 (centres undefined)	-9	99*	80*	4	80*	16	72*	Full FLuc ctr=33
O=C1CCCC2=C1C1c3ccccc3C(=O)N1c1ccc(C(=O)c3ccccc3)cc1N2 (centres undefined)	-6	-2	23	0	56*	2	42*	Full FLuc ctr=67*
CCCCN(CC)S(=O)(=O)c1ccc(C(=O)Nc2nnc(COC)o2)cc1	-2	nt	12	-3	34	1	nt
Cc1sc2ncnc(N3CCC(C(=O)Nc4ccccc4C(C)(C)C)CC3)c2c1C	-2	-5	10	1	51*	3	60*	Full FLuc ctr=28
CCOc1ccccc1NC(=O)c1ccc(OCC(=O)N2CCOCC2)c(OC)c1	-1	-10	nt	0	23	0	nt
COc1ccc(CN(CCC(C)C)S(=O)(=O)c2ccccc2Br)cc1	4	nt	nt	-1	-25	nt	nt
Cc1ccccc1C(=O)N1CCN(c2ccc(NC(=O)CSc3ccc(Cl)cc3)cc2)CC1	-30	25	-2	1	61*	9	49*	Full FLuc ctr=42*
CN1CCN(CCNC(=O)c2ccc3nc(-c4ccc(F)cc4)c(-c4ccc(F)cc4)nc3c2)CC1	-4	-1	10	2	54*	2	29
O=C(N/N=C/c1ccc([N+](=O)[O-])o1)c1cc(-c2cccc(Br)c2)nc2ccccc12	4	5	98*	3	50*	2	36
O=Cc1c[nH]c2cccc(OCc3ccccc3)c12	-2	nt	nt	-2	57*	nt	53*	Full FLuc ctr=64*
CCOC(=O)c1cc(-c2ccccc2C)nn1CC1CC(c2cccnc2)=NO1 (centres undefined)	-2	nt	nt	-1	7	-7	nt
Cc1cccn2c(=O)c(C=O)c(NCc3ccccc3)nc12	-1	-13	7	16	19	-17	nt
COc1ccccc1NC(=O)[C@@H]1CCCN1S(=O)(=O)c1ccc(Cl)cc1	-1	-12	nt	-1	19	-1	nt
